# GPR151 activ: activators of human GPR151, primary screen, cell-based, PathHunter beta-arrestin, luminescence | 650,000 tested, 1% active | G-protein coupled receptor 151 (Homo sapiens), Q8TDV0 | AID 1508602, 2020 | PathHunter beta-arrestin GPR151 cells | activation, % at 11.2 µM; in the data active = activation above about 4.9%;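 also: 0% = median of compound wells and 100% = cells with positive control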
# Target sequence (Q8TDV0 whole entry, looked up): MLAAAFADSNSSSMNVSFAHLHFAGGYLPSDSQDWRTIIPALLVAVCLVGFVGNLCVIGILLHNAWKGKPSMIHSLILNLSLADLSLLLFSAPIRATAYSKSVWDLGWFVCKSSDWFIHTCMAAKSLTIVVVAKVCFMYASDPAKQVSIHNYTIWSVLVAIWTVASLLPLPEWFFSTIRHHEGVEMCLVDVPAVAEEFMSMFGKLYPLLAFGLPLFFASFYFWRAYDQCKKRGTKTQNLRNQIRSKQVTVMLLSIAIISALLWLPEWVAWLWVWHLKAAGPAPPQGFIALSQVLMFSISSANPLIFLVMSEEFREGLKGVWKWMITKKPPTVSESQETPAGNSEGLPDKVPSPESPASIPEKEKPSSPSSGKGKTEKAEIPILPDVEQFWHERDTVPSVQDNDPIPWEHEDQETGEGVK
# MITF primary: MITF inhibitors, primary screen, biochemical, AlphaScreen, human | Microphthalmia-associated transcription factor (Homo sapiens), O75030 | AlphaScreen MITF homodimerization, bead proximity signal | inhibition, % at 2.6 µM | 650,000 tested, 0.91% active; in the data active = inhibition above about 50%;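 also: 0% = vehicle wells with protein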
# TEAD-YAP block: TEAD-YAP interaction inhibition, primary screen, TEAD-YAP interaction inhibitor project, luminescence, HEK-TIYL cells. TEAD-Gal4/YAP UAS-luciferase luminescence. inhibition, % at 9.12 µM. 640,000 tested, 1.4% active; in the data active = inhibition above about 32%;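 also: 0% = median of test compound wells and 100% = reference inhibitor wells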
# FBW7 activator: FBW7 E3 ligase activators, primary screen, biochemical, AlphaScreen, human; F-box/WD repeat-containing protein 7 (Homo sapiens), Q969H0; AlphaScreen FBW7–phospho-cyclin E peptide binding, activator screen; normalized activity (activation), % at 26.1 µM; 650,000 tested, 0.13% active; in the data active = normalized activity above about 1.9%;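 also: purified mutant Fbw7 with reduced substrate affinity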
# * = called active by the depositor. Shown are actives, neighbours in structure and some others; about 3.5% of the full set was active somewhere.
SMILES,GPR151 activ,MITF primary,TEAD-YAP block,FBW7 activator
Cn1cc(-c2ccc3cnc(Nc4ccc(-n5cnc(C(C)(C)C)n5)cc4)nc3c2)cn1,1,-5,14,0
COc1ccc(-c2nc3ccc(C(=O)NCc4cccnc4)cc3nc2-c2ccc(OC)cc2)cc1,1,8,45*,0
Cn1nc2c(c1NC(=O)C1CCCN(S(=O)(=O)c3ccc(Cl)s3)C1)CCC2 (stereo not given),0,2,33*,0
Cc1cccc(-c2n[nH]c(=S)n2-c2ccccc2)c1,0,1,49*,0
Cc1cc(C)c(OCC(=O)N/N=C/c2ccccc2O)c(C)c1,1,0,-4,0
CCCCNC(=O)C(=O)Nc1ccccc1OCC,0,3,0,2.3*
Cc1ccccc1NC(=O)c1c(C)nc(SCC(=O)c2ccc(Cl)cc2)c(C#N)c1-c1cccnc1,0,0,2,0
Cc1cc(NC(=O)CSc2nc3ccccc3c(=O)n2CCCC(=O)NCCc2ccccc2)n[nH]1,0,-4,19,0
O=C(O)c1ccc(N2N=C(c3ccccc3)/C(=C/c3ccco3)C2=O)cc1,0,70*,1,-1
COc1ccc(C(=O)N/N=C/c2cc(OC)ccc2O)cc1,1,26,-2,0
COc1cccc(/C=C2\C(=O)ON=C2C)c1OCc1ccccc1Cl,0,74*,-17,0
CCCC1=C(C(=O)OCC)C(c2cc(OC)ccc2OC)n2c(s/c(=C/c3ccncc3)c2=O)=N1 (stereo not given),-1,10,2,0
CC(=O)c1ccc2c(c1)C1C=CCC1C(c1ccc(Br)cc1)N2 (stereo not given),0,13,8,1
CCC(=O)/C=C/n1c(=S)oc2ccccc21,1,-12,55*,0
O=C(Nc1ccc(Oc2ccccc2)cc1)c1ccc(F)c(S(=O)(=O)NCc2ccccc2Cl)c1,1,1,41*,0
CCOc1cc(/C=C2/SC(=S)N(CCCC(=O)O)C2=O)ccc1O,-2,23,73*,0
Cc1ccc(C)c(NC(=O)C23CCC(C)(C(=O)C2=O)C3(C)C)c1 (stereo not given),3,1,-3,0
O=C(CSc1nc2ccccc2[nH]1)Nc1cc(Cl)ccc1O,0,-8,33*,0
O=C(Nc1nccs1)c1cc([N+](=O)[O-])ccc1Cl,-1,7,45*,0
COc1ccc(-n2c(SC)nc3c(sc(=S)n3-c3ccccc3)c2=O)cc1OC,-1,14,-3,0
CCCOc1ccc(CN(C)C)cc1C(=O)OC,-1,9,10,0
c1cn(-c2ccc(Nc3nc4ncnc(Nc5ccc(N6CCOCC6)cc5)c4[nH]3)cc2)cn1,-4,-5,31,0
CCn1c(C)nc2c(C)[n+](CC(=O)c3ccc(Br)cc3)ccc21,-1,-6,38*,0
CC(C)CCOC(=O)C[N+](C)(C)CCOC1CC2CCC1(C)C2(C)C (stereo not given),0,-13,37*,0
Cc1cc(NC(=O)CSc2nc3ccccc3c(=O)n2CCCC(=O)N2CCCC2)n[nH]1,-1,5,54*,0
SMILES,GPR151 activ,MITF primary,TEAD-YAP block,FBW7 activator
CN1CCN(c2cc(-c3ccccn3)nc(-c3ccccn3)n2)CC1,2,112*,32,-1
COc1ccc(CN2CCCC(O)C2)cc1Br (stereo not given),1,18,0,1
NS(=O)(=O)c1ccc(CCNC(=O)CCCn2c(SCc3cc(=O)n4cc(Cl)ccc4n3)nc3ccsc3c2=O)cc1,1,-11,-1,0
O=C(CSc1nnc2sc3ccccc3n12)c1ccc(F)cc1,-1,-4,-38,2.1*
OCCNc1nc(Nc2ccc(-n3ccnc3)cc2)nc2c1ncn2-c1ccsc1,1,4,47*,0
COc1cc(C(=O)/C=C/Nc2ccc(I)cc2)cc(OC)c1OC,2,-1,36*,0
CC1=C(C(=O)OCc2ccc3c(c2)OCO3)C(c2ccc([N+](=O)[O-])cc2)NC(=O)N1 (stereo not given),0,4,76*,0
O=C(CN1CCC(NC(=O)c2ccccc2)CC1)Nc1ccccc1Oc1ccccc1,0,-33,-17,0
O=C(COc1ccccc1[N+](=O)[O-])Nc1ccccc1N1CCOCC1,0,-3,-2,0
COCc1ccc(-c2ccc(OC3CCN(c4nccc(OC)n4)CC3)cc2)cc1,2,3,-6,0
Cc1[nH]n(-c2ccccc2)c(=O)c1C=Nc1ccc(N(C)C)cc1,0,63*,21,0
O=C(Nc1ccc(Cc2ccncc2)cc1)c1ccc(Cl)cc1Cl,-1,5,38*,0
CC1Cc2ccccc2N1S(=O)(=O)c1ccc2[nH]c(=O)[nH]c2c1 (stereo not given),1,10,37*,0
COc1cc(Nc2nc(Nc3nc4ccccc4n3C)nc3c2ncn3-c2ccccc2)cc(OC)c1OC,2,-10,42*,0
O=C(CC1CCCC1)NCC1CCC2(CCN(C(=O)c3ccc(F)cc3)CC2)O1 (stereo not given),1,25,12,2.0*
COc1ccccc1/C=N/OC(=O)c1ccc([N+](=O)[O-])cc1,0,7,4,0
C=CCOC(=O)CNC(=O)c1cccc(Br)c1,0,10,-1,0
COc1ccccc1C(=O)Nc1cc(Cl)c(O)c(Cl)c1,-1,-2,-17,0
Cc1c(C(=O)Nc2ccc(Oc3ccccc3)cc2)sc2ncn(CC(=O)N3CC(C)CC(C)C3)c(=O)c12 (stereo not given),3,4,5,0
Cc1ccccc1OCc1nc2ccc(-c3ccnc(N)n3)cc2[nH]1,1,6,52*,0
CC(Sc1nnc(-c2ccncc2)o1)C(N)=O (stereo not given),-1,5,1,0
Cc1cccc(NC(=O)c2cc([N+](=O)[O-])ccc2Cl)c1O,-2,10,33*,1
CCc1ccc(/C(C)=N/NC(=O)CNc2ccccc2C)cc1,-1,14,-4,0
Cc1cccc(CNC(=O)CN(C)c2nnc(N3CCCC3=O)s2)c1,-1,-12,-10,0
Cc1cccc(NC(=O)c2ccc(N)cc2)n1,-6,10,61*,0
Cc1ccc(OCC(=O)Nc2ccccc2I)cc1C,1,20,2,0
COc1ccc(OCC2c3cc(OC)c(OC)cc3CCN2C(=O)COc2ccccc2)cc1 (stereo not given),-2,-13,-3,0
COc1cccc(Cn2c(NCc3ccco3)nc3c2c(=O)n(C)c(=O)n3C)c1,1,8,40*,0
CCc1ccc(-c2cn3c(n2)sc2cc(C(=O)NCCCN4CCCC4=O)ccc23)cc1,0,-3,3,1

# Bioassay records: PubChem BioAssay, The Scripps Research Institute Molecular Screening Center
